# Records with an inconclusive call do not appear. Calls of active or inactive are those of the source. Unless noted, the call rests on the fitted dose curve; in most records, active means well fitted curve in the direction sought with a large enough effect; inconclusive means small, poorly fitted or top-dose-only effect, or another doubt; inactive means no such curve, though single readings can be large; an effect the other way counts as inactive or inconclusive.
# Columns and labels:
# [1] = qHTS Assay for Lipid Storage Modulators (AID 1519; calls by dose curve; on activity change, negative = inhibition: on the % scale 0 is the no-effect control and ±100 the full control effect); details: Drosophila S3 cells, BODIPY lipid droplet/cell ratio, laser cytometry, cells loaded with oleic acid
# In short: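 Cells seeded at 5,000 per well were treated with compounds over a concentration series and loaded with oleic acid (400 uM, as added). Lipid droplet fluorescence (488 nm excitation, 500-530 nm channel) was read by laser-scanning cytometry and normalized to 20 uM Triacsin C.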
# [2] = biological target: Ubiquitin carboxyl-terminal hydrolase 1 (Homo sapiens) (UniProt O94782); assay: Inhibitors of USP1/UAF1: Pilot qHTS (AID 504865); details: purified USP1/UAF1, Ub-rhodamine cleavage fluorescence; series mostly up to 114 µM; further: nearly all actives have a fitted effect of over 35% in size; further: potency means the concentration at half of the fitted maximal effect
# Ubiquitin carboxyl-terminal hydrolase 1 (Homo sapiens), sequence (O94782 whole entry, looked up): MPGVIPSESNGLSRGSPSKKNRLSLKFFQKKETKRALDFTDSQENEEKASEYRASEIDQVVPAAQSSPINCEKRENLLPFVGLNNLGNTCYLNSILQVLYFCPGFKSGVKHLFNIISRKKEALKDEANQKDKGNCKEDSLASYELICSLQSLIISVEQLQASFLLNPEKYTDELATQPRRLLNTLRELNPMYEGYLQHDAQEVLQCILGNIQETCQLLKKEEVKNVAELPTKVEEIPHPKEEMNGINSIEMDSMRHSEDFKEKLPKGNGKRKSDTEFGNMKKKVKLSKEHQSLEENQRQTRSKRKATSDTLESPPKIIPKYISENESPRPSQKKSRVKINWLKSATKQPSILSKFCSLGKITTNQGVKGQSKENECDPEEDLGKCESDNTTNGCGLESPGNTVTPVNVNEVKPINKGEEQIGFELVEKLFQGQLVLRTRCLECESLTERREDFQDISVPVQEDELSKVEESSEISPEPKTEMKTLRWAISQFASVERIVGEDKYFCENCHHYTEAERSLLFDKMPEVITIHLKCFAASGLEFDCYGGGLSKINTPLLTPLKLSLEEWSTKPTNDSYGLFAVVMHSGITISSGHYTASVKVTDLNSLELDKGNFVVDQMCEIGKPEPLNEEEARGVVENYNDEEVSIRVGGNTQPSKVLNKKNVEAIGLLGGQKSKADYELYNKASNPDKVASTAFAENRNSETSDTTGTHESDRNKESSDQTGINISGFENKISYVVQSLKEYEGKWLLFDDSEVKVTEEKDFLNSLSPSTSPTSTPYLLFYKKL
# In short: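 Deubiquitinase activity followed as kinetic rhodamine fluorescence release from 150 nM Ub-Rho. 1 nM USP1/UAF1 with compound, after 15 min room-temperature preincubation, in HEPES pH 7.8 buffer containing TCEP, EDTA, BSA and Tween-20.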
# [3] = biological target: ATP-dependent 6-phosphofructokinase (Trypanosoma brucei brucei) (UniProt O15648); assay: qHTS Assay to Find Inhibitors of T. brucei phosphofructokinase: hit validation (AID 492961);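 further: luminescence reports ADP formed as PFK phosphorylates fructose-6-phosphate with ATP; on the % scale 0 is the no-effect control and ±100 the full control effect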; details: T. brucei PFK, ADP-Glo luminescence; series mostly up to 51.4 µM
# ATP-dependent 6-phosphofructokinase (Trypanosoma brucei brucei), sequence (O15648 whole entry, looked up): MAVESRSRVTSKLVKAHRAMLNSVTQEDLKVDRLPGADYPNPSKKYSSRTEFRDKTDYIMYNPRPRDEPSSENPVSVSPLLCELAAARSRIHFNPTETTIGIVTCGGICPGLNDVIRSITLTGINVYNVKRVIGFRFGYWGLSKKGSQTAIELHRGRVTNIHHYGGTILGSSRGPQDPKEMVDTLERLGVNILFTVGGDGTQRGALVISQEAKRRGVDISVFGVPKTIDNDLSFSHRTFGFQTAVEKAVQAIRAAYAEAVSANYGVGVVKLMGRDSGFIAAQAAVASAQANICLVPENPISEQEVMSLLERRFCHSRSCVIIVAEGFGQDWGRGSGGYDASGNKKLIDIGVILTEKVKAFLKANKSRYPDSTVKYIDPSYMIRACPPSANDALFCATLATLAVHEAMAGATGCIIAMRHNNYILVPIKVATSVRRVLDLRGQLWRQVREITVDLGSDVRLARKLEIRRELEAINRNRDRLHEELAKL
# In short: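 Measures ADP output of PFK (1.25 nM) at 0.1 mM ATP, 0.5 mM F6P, pH 8.0 TEA buffer with 5 mM MgCl2. No-enzyme wells define full inhibition; uninhibited enzyme wells define zero.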
# [4] = biological target: Luciferin 4-monooxygenase (Photinus pyralis) (UniProt P08659); assay: Biochemical firefly luciferase enzyme assay for NPC (AID 624030);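 further: purified P. pyralis luciferase at 10 nM with luciferin and ATP substrate; 0% = DMSO and -100% = full luciferase inhibition by PTC124 control; nearly all actives have a fitted effect of over 70% in size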; details: purified P. pyralis luciferase, luminescence, 5 min; series mostly up to 58.6 µM
# Luciferin 4-monooxygenase (Photinus pyralis), sequence (P08659 whole entry, looked up): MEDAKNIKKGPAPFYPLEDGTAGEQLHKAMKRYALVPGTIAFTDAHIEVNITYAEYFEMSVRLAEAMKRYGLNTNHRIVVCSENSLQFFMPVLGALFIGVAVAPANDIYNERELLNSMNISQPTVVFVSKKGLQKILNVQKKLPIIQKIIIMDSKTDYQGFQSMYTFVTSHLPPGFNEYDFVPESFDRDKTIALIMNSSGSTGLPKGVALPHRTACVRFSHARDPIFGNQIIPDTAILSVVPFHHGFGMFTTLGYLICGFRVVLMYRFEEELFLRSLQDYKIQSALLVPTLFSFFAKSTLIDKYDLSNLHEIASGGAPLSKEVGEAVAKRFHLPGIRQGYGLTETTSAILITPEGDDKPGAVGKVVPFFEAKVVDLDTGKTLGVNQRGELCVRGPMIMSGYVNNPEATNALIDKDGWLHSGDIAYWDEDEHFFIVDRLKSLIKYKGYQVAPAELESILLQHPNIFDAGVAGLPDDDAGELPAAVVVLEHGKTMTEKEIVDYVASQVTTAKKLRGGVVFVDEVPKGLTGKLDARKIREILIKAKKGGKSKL
# In short: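 Direct inhibition of firefly luciferase enzyme (10 nM final, 50 mM Tris Acetate) assessed by luminescence within 5 minutes. Percent activity scaled between DMSO and PTC124 positive control, with concentration-effect curves classified by fit quality and response.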
# [5] = S16 Schwann cell viability assay (CellTiter-Glo assay) (AID 624031); details: S16 rat Schwann cells viability, 24 h; series mostly up to 57.5 µM;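 further: native untransfected S16 rat Schwann cells; plate controls were DMSO-treated cells for no effect and cell-free wells for full effect; nearly all actives have a fitted effect of over 70% in size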
# In short: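 Counter-screen for cytotoxicity: parental S16 rat Schwann cells lacking the PMP22 reporters, treated 24 h with compound, viability from cellular ATP by CellTiter-Glo luminescence, normalized to DMSO (0%) and no-cell wells.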
# [6] = S16 Schwann cell PMP22 intronic element firefly luciferase assay (AID 624032); details: S16 rat Schwann cells, PMP22 element FLuc, 24 h; series mostly up to 57.5 µM;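 further: plate controls were DMSO for no effect and PTC124 positive control mean for full effect; nearly all actives have a fitted effect of over 30% in size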
# In short: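 Luciferase reporter of PMP22 intronic-element expression in stably transfected S16 rat Schwann cells, read by ONE-Glo luminescence after 24 h compound exposure at 37 C. Activity scaled between DMSO (0%) and positive-control PTC124; concentration-effect curves quality-classified.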
# [7] = biological target: Mitogen-activated protein kinase 10 (Mus musculus) (UniProt Q61831); assay: JNK3 AlphaScreen Assay (AID 530; active means well fitted curve in either direction with a large enough effect, not every such curve was filed as active;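 further: kinase came from lysate of stimulated human HepG2 cells; signal reports phosphorylation of biotinylated GST-cJun 1-79 at Ser73 with 10 µM ATP; on the % scale 0 is the no-effect control and ±100 the full control effect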); details: JNK3 lysate, c-Jun phosphorylation; series mostly up to 57.1 µM
# In short: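 Kinase buffer: 20 mM Tris-HCl pH 7.6, 10 mM MgCl2, 1 mM DTT, 0.1 mM Na3VO4, 0.01% Tween-20; ATP 10 uM. Substrate biotin-GST-cJun(1-79), enzyme from activated HepG2 lysates. Detection by Ser73 phospho-antibody AlphaScreen.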
# [8] = biological target: Cytochrome P450 3A4 (Homo sapiens) (UniProt P08684); assay: qHTS Assay for Activators of Cytochrome P450 3A4 (AID 885); details: recombinant CYP3A4, Luciferin-PPXE luminescence, 60 min; series mostly up to 57.1 µM; further: nearly all actives have a fitted effect of over 65% in size
# Cytochrome P450 3A4 (Homo sapiens), sequence (P08684 whole entry, looked up): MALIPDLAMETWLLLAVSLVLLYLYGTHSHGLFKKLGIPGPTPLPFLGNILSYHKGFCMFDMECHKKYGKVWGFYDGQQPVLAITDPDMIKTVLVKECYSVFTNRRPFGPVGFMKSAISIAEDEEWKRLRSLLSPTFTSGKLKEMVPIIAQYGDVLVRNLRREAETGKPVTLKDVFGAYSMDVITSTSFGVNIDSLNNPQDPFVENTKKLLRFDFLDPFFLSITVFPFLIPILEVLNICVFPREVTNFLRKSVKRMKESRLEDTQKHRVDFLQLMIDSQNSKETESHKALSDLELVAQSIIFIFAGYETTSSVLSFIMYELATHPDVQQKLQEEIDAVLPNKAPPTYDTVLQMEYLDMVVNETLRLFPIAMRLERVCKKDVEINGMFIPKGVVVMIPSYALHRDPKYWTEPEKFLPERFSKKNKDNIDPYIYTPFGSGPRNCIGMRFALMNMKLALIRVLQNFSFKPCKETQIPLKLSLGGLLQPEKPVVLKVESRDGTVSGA
# In short: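 Human CYP3A4 dealkylates Luciferin-PPXE to luciferin, which luciferase detection converts to light. Substrate was at its KM (25uM), buffer 200mM KPO4, reaction 60 min at RT.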
# [9] = NFAT Signaling Pathway (AID 444; active means well fitted curve in either direction with a large enough effect, not every such curve was filed as active;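 further: carbachol stimulus at about its EC50 of 1 µM final; on the % scale 0 is the no-effect control and ±100 the full control effect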); details: Jurkat NFAT-bla M1, carbachol, beta-lactamase ratio, 5 h; at 17.2 µM (top of the series)
# In short: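 Read-out: CCF4 FRET ratio (460 nm/530 nm) after 1 h RT dye loading, used for %activity and AC50 from titration series. Cells: Jurkat NFAT-β-lactamase/M1 line, treated with compound plus 1 uM carbachol for 5 h, 37 °C.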
# [10] = biological target: Cytochrome P450 1A2 (Homo sapiens) (UniProt P05177); assay: p450-cyp1a2 (AID 410; calls by dose curve;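 further: -100% = full effect of reference inhibitor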); details: recombinant CYP1A2, luciferin-ME demethylation, luminescence; series mostly up to 25.6 µM
# Cytochrome P450 1A2 (Homo sapiens), sequence (P05177 whole entry, looked up): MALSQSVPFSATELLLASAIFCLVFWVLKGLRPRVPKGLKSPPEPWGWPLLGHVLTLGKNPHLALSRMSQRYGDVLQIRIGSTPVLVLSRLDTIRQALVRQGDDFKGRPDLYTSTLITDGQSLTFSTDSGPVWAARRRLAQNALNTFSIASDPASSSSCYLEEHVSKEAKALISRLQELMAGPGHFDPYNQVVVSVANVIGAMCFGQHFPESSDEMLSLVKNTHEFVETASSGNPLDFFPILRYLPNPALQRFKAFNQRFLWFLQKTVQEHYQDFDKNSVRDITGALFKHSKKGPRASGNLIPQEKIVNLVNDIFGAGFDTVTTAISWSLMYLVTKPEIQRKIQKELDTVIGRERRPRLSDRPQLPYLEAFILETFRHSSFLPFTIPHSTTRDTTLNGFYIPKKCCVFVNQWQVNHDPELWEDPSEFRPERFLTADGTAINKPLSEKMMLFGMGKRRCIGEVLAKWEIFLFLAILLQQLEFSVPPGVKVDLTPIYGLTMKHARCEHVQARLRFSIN
# In short: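 20nM CYP1A2, 100uM Luciferin-ME (=Km), 100mM KPO4; cpd 10 min RT; +NADPH regen, 60 min RT; stop/detect 20 min; luminescence. Normalized to furafylline 57 uM = full inhibition.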
# [11] = biological target: Glucocorticoid receptor (Homo sapiens) (UniProt P04150); assay: GR-GFP Redistribution (AID 450;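 active means compounds whose dose series gives a full or clear partial fitted curve of increased nuclear translocation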; further: potency means the concentration at half of the fitted maximal effect); details: U2OS GR-GFP nuclear translocation, laser cytometry, 2 h
# Glucocorticoid receptor (Homo sapiens), sequence (P04150 whole entry, looked up, the tested form may be a part): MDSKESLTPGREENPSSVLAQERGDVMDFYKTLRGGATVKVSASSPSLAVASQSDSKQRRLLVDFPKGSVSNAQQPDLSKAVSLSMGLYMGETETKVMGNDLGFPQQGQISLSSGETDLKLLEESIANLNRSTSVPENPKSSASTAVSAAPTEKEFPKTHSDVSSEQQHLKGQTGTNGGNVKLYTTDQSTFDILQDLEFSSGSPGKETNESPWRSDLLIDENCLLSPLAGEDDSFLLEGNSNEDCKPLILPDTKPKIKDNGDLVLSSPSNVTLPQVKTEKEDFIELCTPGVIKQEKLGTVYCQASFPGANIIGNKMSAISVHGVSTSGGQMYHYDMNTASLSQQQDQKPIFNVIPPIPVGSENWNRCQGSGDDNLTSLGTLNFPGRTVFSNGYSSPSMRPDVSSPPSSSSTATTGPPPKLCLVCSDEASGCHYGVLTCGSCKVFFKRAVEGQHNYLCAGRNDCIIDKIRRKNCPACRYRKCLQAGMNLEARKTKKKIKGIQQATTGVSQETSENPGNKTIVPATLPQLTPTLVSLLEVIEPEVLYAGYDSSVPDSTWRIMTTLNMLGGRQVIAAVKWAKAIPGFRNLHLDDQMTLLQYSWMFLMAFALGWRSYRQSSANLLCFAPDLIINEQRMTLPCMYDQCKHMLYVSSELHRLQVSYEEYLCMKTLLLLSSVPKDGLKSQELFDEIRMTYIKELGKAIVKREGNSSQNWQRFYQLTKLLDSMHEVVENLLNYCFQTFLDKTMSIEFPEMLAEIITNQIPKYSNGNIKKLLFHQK
# [12] = biological target: Glucocorticoid receptor (Homo sapiens) (UniProt P04150); assay: GR-EFC Redistribution (AID 451; calls by dose curve; further: potency means the concentration at half of the fitted maximal effect); details: CHO-K1 GR-EFC translocation, beta-gal luminescence, 2 h
# In short: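 Translocation of GR-ED fusion to nuclear EA restores b-gal, read by luminescence after 1 h room-temperature detection. Engineered CHO-K1 biosensor cells, 1,000/well, exposed 2 h at 37 C to titrations up to 46 uM final.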
# [13] = biological target: 3',5'-cyclic-AMP phosphodiesterase 4B (Homo sapiens) (UniProt Q07343); assay: qHTS Assay for Inhibitors of PDE-IV (AID 607; active means well fitted activation curve with a large enough effect in the main read-out, with a control signal flat, not every such curve was filed as active; further: % of control where 0% means no effect); details: HEK293 ACTOne CNG channel cells, membrane potential fluorescence; series mostly up to 22.9 µM
# 3',5'-cyclic-AMP phosphodiesterase 4B (Homo sapiens), sequence (Q07343 whole entry, looked up): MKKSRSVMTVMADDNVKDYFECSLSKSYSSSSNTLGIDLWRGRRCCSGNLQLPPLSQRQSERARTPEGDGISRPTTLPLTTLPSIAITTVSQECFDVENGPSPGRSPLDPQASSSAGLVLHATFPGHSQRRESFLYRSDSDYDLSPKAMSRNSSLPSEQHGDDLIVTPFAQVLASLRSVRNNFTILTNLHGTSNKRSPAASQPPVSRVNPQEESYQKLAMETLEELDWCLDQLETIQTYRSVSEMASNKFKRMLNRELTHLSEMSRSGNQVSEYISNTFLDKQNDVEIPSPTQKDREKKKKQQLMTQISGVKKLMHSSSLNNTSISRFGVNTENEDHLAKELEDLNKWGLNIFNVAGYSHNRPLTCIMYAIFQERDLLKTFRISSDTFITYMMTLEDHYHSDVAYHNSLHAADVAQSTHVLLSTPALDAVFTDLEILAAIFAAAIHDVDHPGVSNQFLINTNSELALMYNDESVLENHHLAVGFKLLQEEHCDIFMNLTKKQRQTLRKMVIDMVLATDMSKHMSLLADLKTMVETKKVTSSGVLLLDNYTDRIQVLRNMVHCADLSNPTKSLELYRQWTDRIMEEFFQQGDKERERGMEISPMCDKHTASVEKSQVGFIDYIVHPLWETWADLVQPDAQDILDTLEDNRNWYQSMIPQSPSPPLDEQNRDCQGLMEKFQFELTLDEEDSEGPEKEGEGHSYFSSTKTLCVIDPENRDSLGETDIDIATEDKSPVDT
# In short: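 HEK293 ACTOne cells with CNG channel (1000/well), endogenous PDE4; membrane potential dye, compounds up to 22.9 uM final. Fluorescence Ex 535/Em 590; RO 20-1724 (100 uM final) as reference.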
# [14] = qHTS profiling for inhibitors of Plasmodium falciparum proliferation (AID 504749);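 further: 0% = DMSO vehicle and full inhibition = artemisinin control; nearly all actives have a fitted effect of over 60% in size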; details: P. falciparum in erythrocytes, SYBR Green DNA, 72 h, at 28.7 µM (top of the series)
# In short: (§1)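 In a 72 h erythrocytic culture (37 C, humidified, 5% CO2) at 2.5% hematocrit and 0.3% starting parasitemia, compounds were tested; SYBR Green I in detergent lysis buffer stained parasite DNA overnight.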
# 3D7 = assay: as above; details: P. falciparum in erythrocytes, SYBR Green DNA, 72 h; series mostly up to 28.7 µM
# In short: as §1
# CP262 = assay: as above; details: P. falciparum in erythrocytes, SYBR Green DNA, 72 h; series mostly up to 28.7 µM
# In short: as §1
# ECU = assay: as above; details: P. falciparum in erythrocytes, SYBR Green DNA, 72 h; series mostly up to 28.7 µM
# In short: as §1
# HB3 = assay: as above; details: P. falciparum in erythrocytes, SYBR Green DNA, 72 h; series mostly up to 28.7 µM
# In short: as §1
# [15] = measured here: cell count channel max response
# [16] = measured here: lipid channel max response
smiles,measurement,setting,value
CC(C)(O)[C@@H]1C2OC(=O)[C@@H]1[C@]1(O)C[C@H]3O[C@]34C(=O)O[C@H]2[C@]14C,"activity change, negative = inhibition",[1]; at 57.5 µM (top of the series),5.46% (inactive)
same,max response,[1]; [15],3.27%
same,max response,[1]; [16],5.39%
same,Potency,[2],inactive
CC(CCC(=O)O)C1CCC2C3CC[C@H]4CC(O)CC[C@@]4(C)C3CC[C@@]12C (some centres undefined),"activity change, negative = inhibition",[1]; at 57.5 µM (top of the series),-0.0455% (inactive)
same,max response,[1]; [15],5.89%
same,max response,[1]; [16],10.6%
same,Potency,[2],79.4 µM (active)
CC(C)CC(CN)CC(=O)O (centres undefined),"activity change, negative = inhibition",[1]; at 57.5 µM (top of the series),8.71% (inactive)
same,max response,[1]; [15],14.3%
same,max response,[1]; [16],26.2%
same,Potency,[3],inactive
same,Potency,[2],inactive
same,Potency,[4],inactive
same,Potency,[5],inactive
same,Potency,[6],inactive
CCCCCCCCCc1ccc(O)cc1,outcome,[7],inactive
same,Potency,[8],inactive
same,"activity change, negative = inhibition",[1]; at 57.5 µM (top of the series),4.47% (inactive)
same,max response,[1]; [15],4.78%
same,max response,[1]; [16],11%
C[C@@H]1O[C@H](O[C@H]2C[C@@H](O)[C@@]3(CO)[C@H]4[C@@H](O)C[C@]5(C)[C@@H](C6=CC(=O)OC6)CC[C@]5(O)[C@H]4CC[C@]3(O)C2)[C@@H](O)[C@H](O)[C@@H]1O,"activity change, negative = inhibition",[9],-76.3% (active)
same,outcome,[7],inactive
same,"activity change, negative = inhibition",[1]; at 25.7 µM (top of the series),-0.396% (inactive)
same,max response,[1]; [15],-4.59%
same,max response,[1]; [16],-4.25%
COc1cc(N)c(Cl)cc1C(=O)N[C@@H]1CN2CCC1CC2,Potency,[10],inactive
same,Potency,[11],> 46 µM (inactive)
same,Potency,[12],> 46 µM (inactive)
same,Potency,[13],inactive
same,"activity change, negative = inhibition",[1]; at 57.5 µM (top of the series),7.47% (inactive)
same,max response,[1]; [15],3.73%
same,max response,[1]; [16],7.11%
same,Potency,[3],inactive
same,Potency,[4],inactive
same,Potency,[5],inactive
same,Potency,[6],inactive
same,"activity, negative = inhibition",[14]; parasite line A,-0.396% (inactive)
same,"activity, negative = inhibition",[14]; parasite line B,5.5% (inactive)
same,Potency,3D7,inactive
same,Potency,CP262,inactive
same,Potency,ECU,inactive
same,Potency,HB3,inactive
COc1cc2c(c(OC)c1OC)-c1ccc(O)c(=O)cc1[C@@H](NC(C)=O)CC2,Potency,[10],inactive
same,Potency,[11],> 46 µM (inactive)
same,Potency,[12],> 46 µM (inactive)
same,outcome,[7],inactive
same,"activity change, negative = inhibition",[1]; at 57.5 µM (top of the series),3.54% (inactive)
same,max response,[1]; [15],16.1%
same,max response,[1]; [16],20.6%
COc1cc2c(c(OC)c1OC)-c1ccc(OC)c(=O)cc1C(NC(C)=O)CC2 (centres undefined),"activity change, negative = inhibition",[1]; at 57.5 µM (top of the series),7.05% (inactive)
same,max response,[1]; [15],10.2%
same,max response,[1]; [16],20.2%
same,Potency,[2],inactive

# From PubChem BioAssay (NCATS)
